# Only some compounds are listed: those with a hit (about 1.8% of all), similar ones and a draw of the others.
# VLA-4 inh – inhibition in a human VLA-4 binding assay | VLA-4 expressing cells, ligand binding flow cytometry | inhibition, % (about 7 µM as worked out from the volumes in the protocol) | actives 0.2% (n = 330,000) | AID 2557
# LANA-H2B inh – blocks KSHV LANA binding to histone H2A/H2B | Q9QR71 | cell-free LANA-H2A/H2B peptide, fluorescence polarization | inhibition, % (concentration not given with the values) | actives 0.6% (n = 320,000) | AID 2629; in the data active means inhibition mostly above about 10%, no sharp cut-off; inactive means mostly below about 6.7%
# PKD1 inh – PKD1 (human) kinase inhibition; actives 0.056% (n = 200,000); Q15139; inhibition, % (no concentration beside the values); PKD1 kinase fluorescence polarization assay
# HDAC3 inh – human HDAC3 inhibition. O15379. recombinant HDAC3, fluorogenic peptide/trypsin coupled, fluorescence. inhibition, % at 8.3 µM. actives 0.15% (n = 320,000); in the data active means inhibition above about 26%, passing the limit was not always enough
# GRK2 aptamer HTS – blocks RNA aptamer binding to human GRK2 | actives 0.59% (n = 330,000) | bead flow cytometry, FAM-aptamer displacement from GRK2 | P25098 | inhibition of aptamer binding, % at 10 µM;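 active means inhibition of aptamer binding above 40%, roughly 3 SD of noise, on plates passing a quality check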;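 further: median bead fluorescence of bound FAM aptamer so fluorescent compounds give negative values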
# Target sequence (P25098 whole entry, looked up): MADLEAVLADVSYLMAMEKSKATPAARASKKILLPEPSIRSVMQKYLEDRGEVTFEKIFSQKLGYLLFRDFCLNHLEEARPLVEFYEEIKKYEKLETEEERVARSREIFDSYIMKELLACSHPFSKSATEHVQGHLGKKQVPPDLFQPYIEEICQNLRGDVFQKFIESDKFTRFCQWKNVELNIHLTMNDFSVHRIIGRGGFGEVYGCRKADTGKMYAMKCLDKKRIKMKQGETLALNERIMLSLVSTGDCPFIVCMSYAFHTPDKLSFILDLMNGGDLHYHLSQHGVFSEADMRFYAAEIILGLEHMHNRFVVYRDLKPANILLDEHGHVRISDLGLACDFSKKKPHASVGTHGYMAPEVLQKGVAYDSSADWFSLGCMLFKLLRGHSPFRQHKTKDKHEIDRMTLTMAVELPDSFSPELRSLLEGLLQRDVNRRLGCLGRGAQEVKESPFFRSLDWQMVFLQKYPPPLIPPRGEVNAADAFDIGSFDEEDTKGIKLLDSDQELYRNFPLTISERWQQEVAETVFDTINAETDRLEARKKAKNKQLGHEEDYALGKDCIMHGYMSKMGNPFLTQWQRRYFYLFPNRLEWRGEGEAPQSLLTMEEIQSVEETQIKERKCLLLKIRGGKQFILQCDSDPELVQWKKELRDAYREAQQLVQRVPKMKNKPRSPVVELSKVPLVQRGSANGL
# Pemphigus Ab inh – inhibitors of pemphigus antibody binding to human desmoglein-3; actives 0.48% (n = 310,000); DSG3-coupled beads, scFv-anti-DSG3-GFP binding, flow cytometry; stronger effect = lower value; binding (percent of control), % at 10 µM;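 active means binding more than 3 SD below its plate's average and above zero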;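 further: hits lower antibody fragment binding to DSG3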
# The depositor's hits bear a star; x = no result given; ! = a repeat was not active. Unless noted, no stated cut-off is given here; in the data, active means inhibition above about 50%; inactive means the rest.
SMILES,VLA-4 inh,LANA-H2B inh,PKD1 inh,HDAC3 inh,GRK2 aptamer HTS,Pemphigus Ab inh
O=C(O)CC/C(=C\c1ccccc1[N+](=O)[O-])c1nc2ccccc2s1,-11,-1,3,-1,1,98
C/C(=N\NC(=S)NC1CCCCC1)c1ccccc1,-3,0,2,1,2,83*
Cc1ccc(-c2nnc(SCc3ccccc3F)o2)cc1,-12,-17,0,1,3,99
COc1ccccc1N1CCN(c2cc(=O)n(Cc3ccc(F)cc3)c(=O)[nH]2)CC1,-14,-2,-12,3,0,69*
Cc1cc(CSC(=N)N)c(CSC(=N)N)cc1C,-21,19*,x,0,0,106
COc1ccccc1CCN=C(N)NS(=O)(=O)c1ccc(F)cc1,6,0,x,10,0,102
CCCCCCOc1ccc(/C=C/C(=O)N2CCOCC2)cc1OC,8,11*,x,2,0,94
COc1ccc(CC(=O)N/N=C/c2ccc(-c3ccc(F)cc3)o2)cc1OC,17,3,x,11,0,102
O=C(c1ccco1)N1CCCN(Cc2nc(Cc3ccccc3)no2)CC1,-4,-1,2,-1,4,93
O=C(COc1ccccc1)N=C1SC2CS(=O)(=O)CC2N1c1ccc(F)cc1F (centres undefined),1,-3,x,-2,0,107
Cc1oc(-c2ccc(Cl)cc2)nc1CN1CCCC(C(=O)NCCCN2CCOCC2)C1 (centres undefined),21,3,-19,-1,0,105
COc1ccc(OC)c(Nc2ncnc3sccc23)c1,-19,-4,x,x,0,85
CN(CCO)S(=O)(=O)c1ccc2c(c1)C(=NNC(N)=O)c1cc(S(=O)(=O)N(C)CCO)ccc1-2,0,-3,x,2,1,-5.9*
O=C(c1cccc(F)c1)N1CCc2ccccc2C1,-3,1,-4,x,0,x
CC(C)Cc1ccc(CN2CCCC(NC(=O)c3cccc(-n4cnnc4)c3)C2)cc1 (centres undefined),-14,53*,x,1,0,x
O=C(CN1C(=O)NC2(CCCC2)C1=O)Nc1cccc(Cl)c1Cl,7,-4,x,1,0,57*
COc1ccc(S(=O)(=O)NCc2cccnc2)cc1C(=O)Nc1ccccc1,4,-2,x,2,1,103
COc1ccc(C(=O)NCC(=O)N/N=C/c2ccc(C)o2)cc1OC,-12,-6,x,56*,1,x
Cc1cc(NC(=O)CS(=O)(=O)c2cn(Cc3cccc(F)c3)c3ccccc23)no1,12,1,5,1,1,101
COc1ccccc1Nc1ccncc1[N+](=O)[O-],6,-5,-2,1,3,101
Nc1ccc2nc3c(=O)n(C4CCCCC4)c(=O)[nH]c3nc2c1,3,72*,x,x,1,105
Cn1nc(C(F)(F)F)cc1-c1ccc(/C=C(\C#N)C(=O)c2ccccc2)s1,-3,20*,x,4,6,124
CCOC(=O)C1=C(C)NC(SCC(=O)Nc2nc(C)cs2)=C(C#N)C1c1cccs1 (centres undefined),-9,1,-2,12,51*,x
CCn1c(C)nc2cc(C(=O)NNC(=O)Nc3ccc(Cl)c(Cl)c3)ccc21,-3,-2,-2,-6,0,x
CCOC(=O)C(C)On1c(-c2cccc(Cl)c2)nc2ccc([N+](=O)[O-])cc21 (centres undefined),11,51*,8,3,0,98
SMILES,VLA-4 inh,LANA-H2B inh,PKD1 inh,HDAC3 inh,GRK2 aptamer HTS,Pemphigus Ab inh
O=C(Nc1ccc(F)cc1F)c1ccc(-n2cccn2)nc1,2,-3,-12,0,0,x
CCOc1ccc(N(CC(=O)NCc2ccccc2)S(C)(=O)=O)cc1,4,-4,7,-2,1,104
O=C1NC(=O)C2(CCC(C3CCCCC3)CC2)N1 (centres undefined),x,x,x,x,x,117
CCc1ccc(CN2CCN(S(=O)(=O)Cc3ccccc3)CC2)cc1,0,-1,-7,8,5,x
C=CC[C@@H](CC(=O)N(CCO)Cc1ccccc1)C(=O)N[C@@H](COC(=O)[C@@H](CC=C)CC(=O)OC(C)(C)C)Cc1c[nH]c2ccccc12,-16,-2,x,0,0,105
Cc1ccc(C)c(C(=O)COC(=O)c2ccc(C)c(S(=O)(=O)N3CCOCC3)c2)c1,2,14*,x,-4,13,97
CN(C1=NC(=O)C(CC(=O)O)S1)c1ccc(O)cc1 (centres undefined),1,7,-2,-8,0,23*
COCCn1nnnc1C(c1ccccc1OC)N1CCN(C(=O)c2ccco2)CC1 (centres undefined),12,-4,x,1,1,107
O=C(Cn1c(=O)cnc2ccccc21)Nc1cccc(S(=O)(=O)N2CCOCC2)c1,-5,26*,x,-5,0,97
CCCCCCc1nc(C(N)=O)c2[nH]c(=O)n(-c3ccccc3F)c2n1,-9,12,x,-1,6,62*
COc1ccc(N2CCN(C(CNS(C)(=O)=O)c3ccco3)CC2)cc1 (centres undefined),9,-4,-2,3,12,103
CC(C)C(=O)NC(c1ccc(N(C)C)cc1)c1c(O)ccc2ccccc12 (centres undefined),-1,27*,x,3,0,96
CC(C)[C@@H](C(=O)N[C@@H](C(=O)O)c1ccccc1)N1C(=O)N2CCc3c([nH]c4ccccc34)[C@@]2(C)C1=O,-8,-1,x,-2,3,x
O=C(COC(=O)c1ccc(O)cc1O)c1ccc2c(c1)OCO2,-5,56*,x,5,0,108
Cc1ccnc(NS(=O)(=O)c2ccc(NS(=O)(=O)c3ccc([N+](=O)[O-])cc3)cc2)n1,5,1,x,-2,1,98
CCOC(=O)c1cc(-c2ccccc2)sc1NC(=O)C(C)OC(=O)c1cccnc1Cl (centres undefined),-3,-4,-3,-2,100*,108
CCN(CC)CCN(C(=O)c1ccc(S(=O)(=O)N(C)C2CCCCC2)cc1)c1nc2ccc(OC)cc2s1,-6,108*,x,-2,1,117
COc1ccc(OCC(=O)Nc2ccccc2OC)cc1,0,3,-4,-1,6,103
CC(=O)Nc1ccc(OC(=O)c2cc3cc(Br)cc(Br)c3oc2=O)cc1,-18,-1,-4,3,95*,x
Cc1nn(C)c(Cl)c1CN1CCC(CO)(CCOc2ccccc2)CC1,2,1,-2,3,0,108
CC(C)N(CCCNC(=O)C1CCN(C(=O)c2cc3sccc3n2C)CC1)Cc1ccccc1,8,4,x,1,2,111
CC(C)(C)c1ccc(Cn2c(=N)n(CC(O)c3ccco3)c3ccccc32)cc1 (centres undefined),-3,18*,-6,13,0,107
CCCCC/C(=N\NC(=O)Nc1ccccc1)c1ccccc1,17,3,0,-6,0,-12*
COc1cccc(Cn2nnc(C(=O)Nc3cc(C)ccc3OC)c2N)c1,3,15,-4,4,0,-1.1*

# Source: PubChem (several laboratories)
